hgDAF-12 ag: H. glycines DAF-12 receptor agonists, primary screen, cell-based, luminescence, HEK293, GAL4 fusion, UAS-luciferase; Nuclear hormone receptor DAF-12 (Heterodera glycines), GAL4 fusion; activation, % at 6.8 µM; HEK293 GAL4-hgDAF12 UAS-luciferase reporter, agonist luminescence; normalized to butyrate control; hit rate 1.8% among 370,000;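 active means activation above a cutoff set at the mean of all screened compounds plus 3 SD, cut at about 10% in these data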;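 further: 0% = DMSO wells and 100% = sodium butyrate wells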
hcDAF12 agonist: H. contortus DAF-12 nuclear receptor activators, primary screen, cell-based, luminescence, HEK293, lit1-tk-luc reporter; HEK293 hcDAF-12 lit1-tk-luc reporter; 0% DMSO, 100% Δ7-dafachronic acid; activation, % at 6.8 µM; hit rate 1.4% among 370,000; AID 652067, 2013;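 active means activation above the mean of all tested compounds plus 3 SD, cut at about 5.5% in these data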;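 further: 100% = response to 3 µM Δ7-dafachronic acid high control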
PolyA inhibitor: polyadenylation inhibitors in yeast reporter cells, primary screen, luminescence, S. cerevisiae; hit rate 0.02% among 300,000; activity score, % at 12 µM; S. cerevisiae SKY197-pL101 polyadenylation reporter, beta-gal luminescence; efflux-impaired pdr1/pdr3 knockout yeast; score 100 = 6 SD above DMSO;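 active means lowest replicate activity score at least 50, where 100 means six control SD above control mean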;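 further: yeast exposed to compound for 9 h at 30 °C; higher score means more reporter readthrough which indicates perturbed polyadenylation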
DAX1 inh-1: DAX1 (NR0B1) inhibitors, primary screen, cell-based, HEK293, Gal4-DAX1, luciferase luminescence. HEK293 Gal4-DAX1 luciferase reporter. inhibition, % at 6.75 µM. hit rate 0.99% among 340,000;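 active means inhibition above the mean over all tested compounds plus 3 SD, cut at about 4.2% in these data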;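 further: 0% = DAX1-transfected cells with DMSO and 100% = empty-vector control cells with DMSO; inhibition shows as a rise in luminescence from relieved DAX1 repression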
Target sequence (P51843 207-470 limits assumed): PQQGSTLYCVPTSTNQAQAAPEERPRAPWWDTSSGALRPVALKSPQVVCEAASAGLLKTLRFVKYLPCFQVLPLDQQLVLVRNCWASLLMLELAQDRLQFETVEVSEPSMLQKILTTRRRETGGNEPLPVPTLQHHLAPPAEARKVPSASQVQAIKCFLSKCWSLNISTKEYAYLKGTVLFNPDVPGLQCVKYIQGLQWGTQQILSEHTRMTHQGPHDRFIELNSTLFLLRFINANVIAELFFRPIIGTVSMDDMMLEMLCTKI
ssDAF12 agonist: S. stercoralis DAF-12 nuclear receptor activators, primary screen, cell-based, luminescence, HEK293, GRIP1 co-expression, lit1-tk-luc; AID 652126, 2013; activation, % at 6.8 µM; hit rate 1% among 370,000; HEK293 ssDAF-12/GRIP1 lit1-tk-luc reporter; % of 3 µM dafachronic acid response;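 active means activation above the mean over all tested compounds plus 3 SD, cut at about 0.9% in these data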;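 further: 0% = DMSO-only wells and 100% = 3 µM delta7-dafachronic acid wells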
DAX1 inh-2: DAX1 (NR0B1) inhibitors on StAR promoter, primary screen, cell-based, luminescence, SF-1 (NR5A1), full-length DAX-1; HEK293T StAR-luciferase reporter, SF-1/DAX-1 repression relief; inhibition, % at 6.8 µM; hit rate 1.1% among 370,000;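 active means inhibition above the mean over all tested compounds plus 3 SD, cut at about 3.6% in these data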;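 further: 0% = DAX-1 cells with DMSO and 100% = cells lacking DAX-1 with DMSO; higher inhibition means more luminescence from relief of DAX-1 repression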
* hit, by the source's call. Shown are actives, neighbours in structure and some others; about 4.1% of the full set was active somewhere.

Screening Cc1cc[n+](CC(=O)Nc2nc3ccccc3s2)cc1 returned hgDAF-12 ag 4, hcDAF12 agonist 1, PolyA inhibitor -5, DAX1 inh-1 1, ssDAF12 agonist 1.9* and DAX1 inh-2 0.
`O=c1[nH]c2c(s1)C=Nc1ccccc1N2` gave hgDAF-12 ag 8, hcDAF12 agonist 6.2*, PolyA inhibitor 8, DAX1 inh-1 1, ssDAF12 agonist 0 and DAX1 inh-2 3.
COc1ccc(CC(=O)N[C@@H]2c3cc(OC)c(OC)cc3C[C@H]2O)cc1 was read as hgDAF-12 ag 1, hcDAF12 agonist -1, DAX1 inh-1 1, ssDAF12 agonist -1 and DAX1 inh-2 1.
For Cc1cc(/C=C2\SC(=S)NC2=O)c(C)n1-c1cccc(O)c1 the results were hgDAF-12 ag 7, hcDAF12 agonist 5, PolyA inhibitor -7, DAX1 inh-1 5.3*, ssDAF12 agonist 0 and DAX1 inh-2 4.
`Fc1ccc(Cc2nnc(-c3cccs3)o2)cc1` gave hgDAF-12 ag 7, hcDAF12 agonist 0, PolyA inhibitor 3, DAX1 inh-1 4.3*, ssDAF12 agonist -1 and DAX1 inh-2 0.
For CC(=O)c1cnc2cc(-c3ccc(Cl)cc3)nn2c1C the results were hgDAF-12 ag 6, hcDAF12 agonist 1, PolyA inhibitor -13, DAX1 inh-1 1, ssDAF12 agonist -1 and DAX1 inh-2 1.
Screening COc1ccc(Cl)cc1NC(=O)C1CCCO1 (stereo not given) returned hgDAF-12 ag 1, hcDAF12 agonist -2, PolyA inhibitor 1, DAX1 inh-1 1, ssDAF12 agonist -1 and DAX1 inh-2 0.
For CCc1ccc(Nc2nnc(SCC(=O)Nc3cccc(S(=O)(=O)NC4=NCCCCC4)c3)s2)cc1 the results were hgDAF-12 ag 12*, hcDAF12 agonist 1, PolyA inhibitor -1, DAX1 inh-1 0, ssDAF12 agonist -1 and DAX1 inh-2 1.
COc1cc(CNCc2ccc(SC)cc2)cc(OC)c1 was read as hgDAF-12 ag 0, hcDAF12 agonist -2, PolyA inhibitor -3, DAX1 inh-1 -1, ssDAF12 agonist -2 and DAX1 inh-2 -1.
`O=C(NCc1ccccc1)c1noc2c1CCCC2` gave hgDAF-12 ag 8, hcDAF12 agonist 0, PolyA inhibitor 3, DAX1 inh-1 1, ssDAF12 agonist -1 and DAX1 inh-2 0.
For O=C(Oc1c(-c2ccccc2)c(=O)n2c3c(cccc13)CC2)c1ccccc1 the results were hgDAF-12 ag 0, hcDAF12 agonist -1, PolyA inhibitor -10, ssDAF12 agonist -2 and DAX1 inh-2 -1.
CC(=O)Nc1ccc(C(=O)CN2CCN(c3ccccc3)CC2)cc1 was read as hgDAF-12 ag 3, hcDAF12 agonist 2, PolyA inhibitor -4, DAX1 inh-1 0, ssDAF12 agonist 0 and DAX1 inh-2 0.
`COCCN1Cc2cccc(C(=O)Nc3ccc(S(=O)(=O)N4CCCCCC4)cc3)c2C1=O` gave hgDAF-12 ag 0, hcDAF12 agonist -2, PolyA inhibitor 0, DAX1 inh-1 0, ssDAF12 agonist 1.5* and DAX1 inh-2 0.
CCOC(=O)c1sc(NCc2ccco2)c(-c2nc3ccccc3s2)c1N was read as hgDAF-12 ag 4, hcDAF12 agonist 6.2*, PolyA inhibitor -8, DAX1 inh-1 1, ssDAF12 agonist 0 and DAX1 inh-2 0.
`Nn1c(SCC(=O)NC2CCCCC2)nnc1-c1n[nH]c2c1CCC2` gave hgDAF-12 ag -4, hcDAF12 agonist -3, ssDAF12 agonist -1 and DAX1 inh-2 -1.

Screening results: PubChem, several laboratories
